Reference: PubChem BioAssay
Active and inactive are the calls of the source. Unless noted, the rule behind the calls is not given here.

Columns and labels:
[1] = kinase inhibitors against Plasmodium liver-stage infection, cell-based, known kinase inhibitor set, luminescence, hepatoma host viability (AID 624392); conditions: Plasmodium liver stage in hepatoma cells, luciferase luminescence, concentration not given here; liver cell % of control: measured here: host liver cell viability; parasite % of control: stronger effect = lower value;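 note: infected cells incubated roughly two days before readout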
[2] = modulators of glucocorticoid suppression of NF-kB, cell-based, luciferase, IL-1B stimulus, dexamethasone (AID 624486); conditions: NF-kB luciferase reporter, IL-1B + dexamethasone, luminescence; percent of negative control (+Dex): actives lie on both sides, concentration not given here; z-score: measured here: IL-1B alone, no Dex;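 for percent of negative control (+Dex): 100% = mean signal of vehicle control wells on the plate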
[3] = kinase inhibitors altering Pseudomonas killing of worms, whole organism (AID 651566);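 note: tested at 14 µM; sign flipped so higher z means a lower ratio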; conditions: C. elegans killed by P. aeruginosa, survival ratio
[4] = activators of macrophage pro-inflammatory response, cell-based, murine, luminescence (AID 652131); conditions: murine macrophage pro-inflammatory reporter, stronger effect = higher value
[5] = target: Cellular tumor antigen p53 (Homo sapiens) (UniProt P04637); assay: kinase inhibitors altering GFP-p53 stability in HPV16-positive cells, imaging, known kinase inhibitor set, EGFP/DsRed ratio (AID 1053116); conditions: stronger effect = higher value; EGFP object count: measured here: GFP-p53 positive objects count;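 note: cells exposed to compounds for 24 h at 37 °C before reading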
[6] = IRF3 reporter activation in THP-1 macrophages, cell-based, PMA-stimulated THP-1, luminescence (AID 1053176); conditions: PMA-differentiated THP-1, IRF3 reporter luminescence; stronger effect = higher value
[7] = survival rescue of mitochondrial mutant cells in low glucose, primary screen, MELAS cybrids, Rieske KO mouse fibroblasts, CellTiter-Glo (AID 1508586;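 active = mean z-score across replicates of 1.96 or higher in either the MELAS or the Rieske mutant cell line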;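 note: z relative to plate mean and SD of compound and empty wells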)
[8] = MELAS cybrid survival, CellTiter-Glo 48 h, stronger effect = higher value
[9] = Rieske KO mouse fibroblast survival, CellTiter-Glo 72 h

Sequence of Cellular tumor antigen p53 (Homo sapiens) (P04637 whole entry, looked up): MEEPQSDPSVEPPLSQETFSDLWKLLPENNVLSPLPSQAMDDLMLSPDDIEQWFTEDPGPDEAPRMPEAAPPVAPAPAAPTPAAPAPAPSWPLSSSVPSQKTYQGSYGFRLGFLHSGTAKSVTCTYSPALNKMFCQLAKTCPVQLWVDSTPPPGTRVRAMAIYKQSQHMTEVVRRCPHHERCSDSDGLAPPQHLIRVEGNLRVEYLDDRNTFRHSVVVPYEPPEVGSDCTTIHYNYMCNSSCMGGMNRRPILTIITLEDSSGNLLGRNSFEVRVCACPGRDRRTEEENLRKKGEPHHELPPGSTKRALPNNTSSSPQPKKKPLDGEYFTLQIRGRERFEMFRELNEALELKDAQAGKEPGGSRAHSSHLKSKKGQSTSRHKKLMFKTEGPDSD

SMILES | liver cell % of control [1] [%] | parasite % of control [1] | percent of negative control (+Dex) [2] | z-score [2] | z-score [3] | z-score [4] | EGFP object count [5] | EGFP/DsRed ratio [5] | fraction signal [6] | z-score [7, 8] | z-score [7, 9]
CN(C)CCCn1c(-c2nonc2N)nc2cnccc21 | 105 | 124% (inactive) | 91% (inactive) | 0.395 | 0.105 (inactive) | -0.067 (inactive) | 3.5 | 0.0389 (inactive) | -0.0015 (inactive) | -0.855 (inactive) | -0.298
COc1cc2ncn(-c3cc(O[C@H](C)c4ccccc4Cl)c(C(N)=O)s3)c2cc1OC | 137 | 13.5% (active) | 53.5% (inactive) | -3.26 | -0.155 (inactive) | -1.16 (inactive) | 5.5 | 0.108 (inactive) | -0.004 (inactive) | -1.03 | 5.68
NC(=O)c1sc(-n2cnc3cc(C(F)(F)F)ccc32)cc1OCc1ccccc1Br | 109 | 113% (inactive) | 94.5% (inactive) | 0.595 | 0.64 (inactive) | -0.704 (inactive) | 10.5 | 0.407 (inactive) | -0.0005 (inactive) | 0.066 (inactive) | -0.5
COc1cc2c(cc1Nc1nc(Nc3ccsc3C(N)=O)c3cc[nH]c3n1)N(C(=O)CN(C)C)CCC2 | 54.7 | 369% (inactive) | 95.5% (inactive) | -0.185 | -0.225 (inactive) | 2.59 (inactive) | 1.5 | 0.0536 (inactive) | -0.007 (inactive) | 2.79 (active) | 10.1
Cc1cc(O)cc(C)c1/C=C/c1cncc(C(N)=O)c1 | 105 | 146% (inactive) | 106% (inactive) | 0.29 | -0.395 (inactive) | 0.198 (inactive) | 4 | 0.013 (inactive) | -0.001 (inactive) | -0.353 (inactive) | -0.218
COc1cc2c(cc1Nc1nc(N3CCc4ccccc43)c3cc[nH]c3n1)N(C(=O)CN(C)C)CC2 | 75 | 160% (inactive) | 104% (inactive) | 0.675 | 0.56 (inactive) | 0.168 (inactive) | 16.5 | 1.27 (inactive) | -0.0105 (inactive) | -0.598 | 2.39
CCCN1CCC=C(c2ccc(Nc3nc(Nc4ccccc4C(N)=O)c4cc[nH]c4n3)c(C)c2)C1 | 86.8 | 580% (inactive) | 88% (inactive) | -0.67 | 0.47 (inactive) | -1.61 (inactive) | 4 | 0.193 (inactive) | 0 (inactive) | -0.329 (inactive) | 0.0526
Nc1ccc(C#Cc2cncnc2Nc2ccc(OCc3cccc(F)c3)c(Cl)c2)cc1 | 98 | 136% (inactive) | 106% (inactive) | 0.915 | -0.52 (inactive) | -0.735 (inactive) | 4 | 0.276 (inactive) | 0.001 (inactive) | -0.813 (inactive) | -0.0706
O=C1NC(=O)C(N2CCc3ccccc32)=C1c1ccc(Cl)cc1 | 86.6 | 138% (inactive) | 74% (inactive) | -1.47 | -1.35 (inactive) | -0.315 (inactive) | 4 | 0.106 (inactive) | -0.0285 (inactive) | -0.729 (inactive) | 0.357
COc1ccc2cc(-c3c(-c4ccncc4)nc(-c4ccc(S(C)(=O)=O)cc4C)n3C)ccc2c1 | 118 | 101% (inactive) | 99% (inactive) | 0.22 | 1.57 (inactive) | -0.298 (inactive) | 1.5 | 0.0486 (inactive) | 0.0025 (inactive) | -0.409 (inactive) | -0.281
COC(=O)Nc1nc2ccc(S(=O)(=O)c3ccc(NC(=O)Nc4cc(C(F)(F)F)ccc4F)cc3)cc2[nH]1 | 80 | 100% (inactive) | 86.5% (inactive) | 0.105 | -0.105 (inactive) | 2.68 (inactive) | 1.5 | 0.00404 (inactive) | 0 (inactive) | 0.00101 (inactive) | -0.437
COc1cc(/C=N/Nc2ncnc3c2cnn3Cc2ccccc2)ccc1O | 94.9 | 99.3% (inactive) | 85% (inactive) | -0.18 | -0.52 (inactive) | 1.23 (inactive) | 100 | 1.43 (active) | 0.0995 (inactive) | 1.43 (inactive) | 0.207
COc1cc(N2CCN(C(C)C)CC2)ccc1Nc1nc(Nc2ccc(F)cc2C(=O)NC[C@@H](O)CO)c2cc[nH]c2n1 | 85 | 330% (inactive) | 103% (inactive) | 0 | -0.875 (inactive) | -0.151 (inactive) | 3.5 | 0.273 (inactive) | 0 (inactive) | -0.811 (inactive) | 0.239
OCc1ccc(-c2nc(-c3ccc4c(c3)OCO4)c(-c3ccccn3)[nH]2)cc1 | 108 | 115% (inactive) | 106% (inactive) | -0.455 | -0.12 (inactive) | 1.4 (inactive) | 3.5 | 0.0782 (inactive) | 0.0015 (inactive) | -0.819 (inactive) | -0.0179
CCN1CCC(CC(=O)NC2NNC3NNC(c4cccc(F)c4F)CC32)CC1 (stereo unspecified) | 80.9 | 32.2% (inactive) | 118% (inactive) | -0.095 | -0.285 (inactive) | 0.818 (inactive) | 25.5 | 0.256 (inactive) | -0.004 (inactive) | -0.762 (inactive) | -0.436
Fc1ccc(-c2nn3ncccc3c2-c2ccnc(Nc3ccc4c(c3)OCCO4)n2)cc1 | 90.5 | 13.9% (inactive) | 100% (inactive) | -1.27 | -0.41 (inactive) | -0.769 (inactive) | 3 | 0.08 (inactive) | -0.003 (inactive) | -0.754 (inactive) | -0.424
CCn1c(-c2nonc2N)nc2ccncc21 | 99.1 | 98.3% (inactive) | 93.5% (inactive) | -0.26 | -0.61 (inactive) | -0.193 (inactive) | 4 | 0.405 (inactive) | -0.004 (inactive) | -0.197 (inactive) | -0.472
Nc1nc(-c2ccc3c(c2)/C(=C\c2cc(Br)c(O)c(Br)c2)C(=O)N3)cs1 | 70.8 | 79.2% (inactive) | 86.5% (inactive) | -0.23 | 0.35 (inactive) | 2.85 (inactive) | 5.5 | 0.264 (inactive) | -0.002 (inactive) | -0.944 (inactive) | -0.14
CS(=O)(=O)CCNCc1ccc(-c2ccc3ncnc(Nc4ccc(OCc5cccc(C(F)(F)F)c5)cc4)c3c2)o1 | 91.4 | 126% (inactive) | 85% (inactive) | -0.68 | -0.1 (inactive) | 0.289 (inactive) | 4.5 | 0.109 (inactive) | 0.018 (inactive) | 0.798 (inactive) | -0.393
CCN1CCC(C(=O)NC2NNC3NNC(c4cccc(F)c4F)CC32)CC1 (stereo unspecified) | 73.6 | 144% (inactive) | 114% (inactive) | -0.315 | -0.46 (inactive) | 2.7 (inactive) | 15 | 0.326 (inactive) | -0.002 (inactive) | -0.831 (inactive) | -0.194
NS(=O)(=O)c1ccc(NC2CC(c3cccc(O)c3)NN2)cc1 (stereo unspecified) | 92.2 | 101% (inactive) | 81.5% (inactive) | -0.55 | -1.21 (inactive) | 1.01 (inactive) | 5.5 | 0.108 (inactive) | -0.0035 (inactive) | 1.31 (inactive) | -0.281
Fc1cccc(COc2ccc(Nc3ncncc3C#Cc3ccccc3)cc2Cl)c1 | 87.3 | 98% (inactive) | 85.5% (inactive) | -0.815 | 1.36 (inactive) | -0.904 (inactive) | 4 | 0.0412 (inactive) | -0.002 (inactive) | -0.0898 (inactive) | -0.226
OCCCNc1nccc(-c2c(-c3ccc(F)cc3)nn3cc(C(F)(F)F)ccc23)n1 | 124 | 77.5% (inactive) | 106% (inactive) | 1.02 | 0.765 (inactive) | 0.66 (inactive) | 2 | 0.0239 (inactive) | -0.0065 (inactive) | -0.607 (inactive) | 0.0984
CCn1c(-c2nonc2N)nc2c(C#CC(C)(C)O)ncc(OC[C@@H]3CCCN3)c21 | 81.5 | 41.7% (inactive) | 104% (inactive) | -0.32 | -0.14 (inactive) | 5.3 (inactive) | 11.5 | 0.291 (inactive) | 0.0025 (inactive) | -0.59 (inactive) | -0.205
COc1cc(N2CCN(C(C)C)CC2)ccc1Nc1nc(Nc2cccc(F)c2C(=O)O)c2cc[nH]c2n1 | 115 | 124% (inactive) | 100% (inactive) | -0.075 | 1.24 (inactive) | -0.341 (inactive) | 4 | 0.0569 (inactive) | 0.0115 (inactive) | -0.385 (inactive) | -0.236
NC(=O)c1ccc(Oc2nccc(-c3c(-c4ccc(F)cc4)ncn3C3CCNCC3)n2)cc1 | 89.2 | 144% (inactive) | 96% (inactive) | 0.125 | 0.14 (inactive) | 0.154 (inactive) | 8.5 | 0.173 (inactive) | -0.008 (inactive) | 0.243 (inactive) | -0.477
